JMJD2A Tudor inh – inhibitors of human JMJD2A Tudor domain; AlphaScreen JMJD2A-Tudor / H3K4me3 peptide binding; Potency, µM (titrated, usually from 114 µM), actives largely listed as inhibitors; 4.4% of 390,000 active; AID 504339; also: nearly all actives have a fitted effect of over 50% in size
G9a block – blocks human histone lysine methyltransferase G9a. Q96KQ7. G9a H3K9 monomethylation, AlphaScreen, 2 h. Potency, µM (top dose mostly 102 µM), actives largely listed as inhibitors. 8.8% of 350,000 active. AID 504332; also: nearly all actives have a fitted effect of over 75% in size
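Quantitative HTS format: methyltransferase activity on a biotin-tagged H3K9 peptide is measured by AlphaScreen, using a rabbit anti-monomethyl-H3K9 antibody with streptavidin donor and anti-IgG acceptor beads. Final levels are 20 nM enzyme, 500 nM peptide, 20 uM SAM; 2 h RT.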
CtBP-E1A blk – blocks the CtBP interaction with E1A | AlphaScreen GST-E1A/His-CtBP binding, 1536-well; stronger effect = lower value | activity change, % (test concentration not listed) | 0.49% of 340,000 active; in the data active = activity change below about -65%; inconclusive = mostly about -30% to -63%
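In 5 uL wells, 23 nL compound meets equimolar GST-E1A and His-CtBP (5X stock 125 nM each) for 2 h, 37 °C. Beads (5X, 50 ug/mL) then 1 h, 37 °C, dark.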
BAZ2B inh – inhibitors of human BAZ2B bromodomain | Q9UIF8 | AlphaScreen BAZ2B-H3K14Ac peptide displacement | Potency, µM (series often up to 114 µM), usual class: inhibitors | 4.4% of 360,000 active | AID 504333; also: nearly all actives have a fitted effect of over 60% in size
Target sequence (Q9UIF8 whole entry, looked up): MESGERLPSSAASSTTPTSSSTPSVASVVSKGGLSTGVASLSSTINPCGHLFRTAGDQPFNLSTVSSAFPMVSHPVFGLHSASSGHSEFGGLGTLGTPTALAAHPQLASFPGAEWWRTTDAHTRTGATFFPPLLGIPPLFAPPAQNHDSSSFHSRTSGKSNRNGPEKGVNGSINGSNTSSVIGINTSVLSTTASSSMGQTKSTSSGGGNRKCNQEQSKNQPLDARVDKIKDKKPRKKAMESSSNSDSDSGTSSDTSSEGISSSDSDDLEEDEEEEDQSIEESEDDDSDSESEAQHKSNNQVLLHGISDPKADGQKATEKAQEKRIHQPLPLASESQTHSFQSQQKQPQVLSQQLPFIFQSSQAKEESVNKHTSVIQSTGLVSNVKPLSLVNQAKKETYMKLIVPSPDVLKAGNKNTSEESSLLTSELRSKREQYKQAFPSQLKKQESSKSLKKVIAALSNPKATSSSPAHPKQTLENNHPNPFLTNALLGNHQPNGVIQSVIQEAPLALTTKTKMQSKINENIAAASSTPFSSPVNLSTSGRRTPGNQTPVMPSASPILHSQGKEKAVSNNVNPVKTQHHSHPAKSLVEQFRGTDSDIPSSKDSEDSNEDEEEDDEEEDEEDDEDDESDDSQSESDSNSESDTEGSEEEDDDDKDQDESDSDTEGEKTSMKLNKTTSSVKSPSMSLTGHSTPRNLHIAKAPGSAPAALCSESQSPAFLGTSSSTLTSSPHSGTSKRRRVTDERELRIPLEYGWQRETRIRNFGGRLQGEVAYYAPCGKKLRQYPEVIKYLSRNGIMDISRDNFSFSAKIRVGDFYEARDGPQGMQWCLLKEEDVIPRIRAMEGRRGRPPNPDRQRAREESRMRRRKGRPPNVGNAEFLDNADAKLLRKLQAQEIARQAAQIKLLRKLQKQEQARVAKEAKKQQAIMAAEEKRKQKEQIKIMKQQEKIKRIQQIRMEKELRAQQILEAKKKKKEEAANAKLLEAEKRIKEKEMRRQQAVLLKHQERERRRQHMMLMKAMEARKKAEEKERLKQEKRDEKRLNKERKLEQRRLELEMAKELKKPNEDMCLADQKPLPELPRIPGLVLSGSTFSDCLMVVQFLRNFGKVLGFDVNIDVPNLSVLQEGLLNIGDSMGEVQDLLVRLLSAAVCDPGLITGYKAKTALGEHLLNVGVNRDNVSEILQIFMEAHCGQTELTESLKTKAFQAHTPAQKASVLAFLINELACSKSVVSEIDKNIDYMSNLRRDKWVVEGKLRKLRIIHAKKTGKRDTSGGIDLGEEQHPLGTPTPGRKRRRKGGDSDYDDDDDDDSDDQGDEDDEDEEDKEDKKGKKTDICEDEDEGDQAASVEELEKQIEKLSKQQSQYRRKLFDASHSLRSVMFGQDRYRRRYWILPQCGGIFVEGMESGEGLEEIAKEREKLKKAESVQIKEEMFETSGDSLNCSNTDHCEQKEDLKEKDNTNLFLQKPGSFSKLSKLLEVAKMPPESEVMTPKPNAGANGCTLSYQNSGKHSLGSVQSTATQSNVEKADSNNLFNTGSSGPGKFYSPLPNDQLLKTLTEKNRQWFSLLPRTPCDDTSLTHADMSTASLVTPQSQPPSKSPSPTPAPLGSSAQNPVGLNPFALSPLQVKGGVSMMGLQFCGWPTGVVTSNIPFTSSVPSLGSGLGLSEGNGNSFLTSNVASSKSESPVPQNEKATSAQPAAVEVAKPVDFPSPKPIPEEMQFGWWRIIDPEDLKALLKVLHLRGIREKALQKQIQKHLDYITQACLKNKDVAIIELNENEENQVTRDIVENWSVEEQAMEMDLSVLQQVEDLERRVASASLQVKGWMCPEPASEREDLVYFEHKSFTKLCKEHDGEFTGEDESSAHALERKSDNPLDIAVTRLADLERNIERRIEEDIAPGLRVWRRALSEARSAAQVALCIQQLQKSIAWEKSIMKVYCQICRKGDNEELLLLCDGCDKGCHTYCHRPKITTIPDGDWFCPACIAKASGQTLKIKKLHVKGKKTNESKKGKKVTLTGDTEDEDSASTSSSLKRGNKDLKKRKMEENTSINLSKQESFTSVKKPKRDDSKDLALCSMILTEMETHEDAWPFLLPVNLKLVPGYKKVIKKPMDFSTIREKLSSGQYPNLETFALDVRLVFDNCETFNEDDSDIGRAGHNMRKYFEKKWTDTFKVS
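Multi-concentration screen (max 110 uM) measuring displacement of acetylated histone H3 peptide from BAZ2B by AlphaScreen, using 50 nM protein, 50 nM peptide and 10 ug/mL streptavidin donor plus Ni-chelate acceptor beads.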
HP1b binding inh – inhibitors of HP1-beta chromodomain binding to methylated histone tails; 0.56% of 390,000 active; AlphaScreen HP1-beta / biotin-H3K9me3 peptide binding; Potency, µM (highest dose often 114 µM), hits mostly inhibitors; also: nearly all actives have a fitted effect of over 70% in size
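AlphaScreen: HP1-beta (50 nM) preformed 30 min with biotin-H3(1-18)K9me3 peptide (50 nM) in PBS pH 7.4, 0.01% Tween-20. Compound added for 30 min at RT, then streptavidin donor/nickel chelate acceptor beads (10 ug/mL) for 30 min.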
Six1-Eya2 inh – inhibitors of human Six1/Eya2 interaction; Q15475+O00167; AlphaScreen GST-Six1/His-Eya2 binding, biochemical; stronger effect = lower value; activity change, % (concentration not given with the values); 0.56% of 360,000 active; AID 651725; in the data active = activity change below about -65%; inconclusive = mostly about -30% to -63%
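Homogeneous AlphaScreen proximity assay pairing GST-Six1 with His-tagged Eya2 (added as 5X mix: 250 nM and 500 nM) in 50 mM Tris pH 8.0, 300 mM NaCl, 1 mM TCEP. Glutathione donor and nickel acceptor beads; 1 h, 37 °C, dark.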
Large screens that a line does not name were inactive. This is a sample that favours compounds with a hit; in the whole collection about 10% have one here. Unless noted, calls follow the shape of the dose curve; as a rule, active = well fitted inhibition curve with a large enough effect; inconclusive = small, poorly fitted or top-dose-only effect; inactive = no such curve, though single readings can be large or run the other way.

CCCCNc1ncnc2oc(-c3ccco3)c(-c3ccco3)c12	JMJD2A Tudor inh 50µM, HP1b binding inh inconclusive (no result: G9a block, CtBP-E1A blk, BAZ2B inh, Six1-Eya2 inh)
C[C@H]1CC[C@H]2C(=O)N3[C@H](c4ccccc4Br)[C@@H](C)CC[C@H]3C(=O)N2[C@@H]1c1ccccc1Br	G9a block 50µM (no result: JMJD2A Tudor inh, CtBP-E1A blk, HP1b binding inh, Six1-Eya2 inh)
O=c1c2c3nc4ccccc4nc3n(Cc3ccccc3)c2ncn1Cc1ccco1	G9a block inconclusive, BAZ2B inh 50.1µM
COc1cccc(/C=N/NC(=O)c2ccc(-n3cnnn3)cc2)c1	none
Cc1ccc(S(=O)(=O)NCCCCCC(=O)Nc2nccs2)cc1	JMJD2A Tudor inh inconclusive, G9a block 11µM, BAZ2B inh 79µM
O=C(Nc1ccc2c(c1)OCCO2)c1cccnc1	JMJD2A Tudor inh 89.1µM, BAZ2B inh inconclusive
Cc1cccc2nc(-c3ccco3)c(Nc3ccc4c(c3)OCCO4)n12	JMJD2A Tudor inh 56µM, G9a block inconclusive, BAZ2B inh 35µM, HP1b binding inh inconclusive (no result: CtBP-E1A blk)
Cc1ccsc1CNC(=O)C1(C)CCN1C(C)C (stereo not given)	none (no result: JMJD2A Tudor inh, G9a block, BAZ2B inh, HP1b binding inh)
CCC(C)NCCCCOc1cc(C)cc(C(C)C)c1 (stereo not given)	JMJD2A Tudor inh 8.9µM, G9a block 11µM, BAZ2B inh inconclusive, HP1b binding inh inconclusive
O=S(=O)(Nc1ccc(-c2ccc(N3CCCC3)nn2)cc1)c1cccc(C(F)(F)F)c1	none (no result: CtBP-E1A blk, Six1-Eya2 inh)
COc1ccccc1C1NC(c2ccc3c(c2)OCO3)=CC(c2cc(Br)ccc2O)N1 (stereo not given)	none (no result: G9a block, CtBP-E1A blk, BAZ2B inh, Six1-Eya2 inh)
Cc1ccc(S(=O)(=O)N2CCN(C(C)C)CC2)cc1	none
COc1ccc(NC(=O)Cn2c(=O)oc3cc(S(=O)(=O)NCc4ccccc4)ccc32)c(OC)c1	none (no result: CtBP-E1A blk, Six1-Eya2 inh)
Cc1noc(C)c1CS(=O)(=O)c1ccc([N+](=O)[O-])cc1	none
Nc1c(-c2ccc3c(c2)OCCO3)oc2ccccc2c1=O	G9a block 50µM
Cc1cc(OCc2cc(C(=O)N(C)CCCN3CCOCC3)no2)cc(C)c1Cl	JMJD2A Tudor inh 89µM
O=C1c2oc3ccc(Cl)cc3c(=O)c2C(c2cccc(Br)c2)N1CCO (stereo not given)	G9a block 50µM
Cc1cc(Cl)ccc1OCc1n[nH]c(=S)n1C1CCCCC1	G9a block inconclusive, BAZ2B inh inconclusive
Cn1nccc1C(=O)N1CCN(c2cccc(C(F)(F)F)c2)CC1	G9a block 71µM
C(=N\Nc1ccccn1)/c1c[nH]c2ccccc12	JMJD2A Tudor inh inconclusive, BAZ2B inh 32µM
COC(=O)c1ccccc1NC(=S)NC(=O)c1ccc2c(c1)OCO2	G9a block 40µM, Six1-Eya2 inh inconclusive
C[C@@H](C(=O)NCCc1c[nH]c2ccccc12)[C@@H]1C[C@@]1(C)[C@@H](NC(=O)OCc1ccccc1)c1ccccc1	JMJD2A Tudor inh inconclusive, G9a block 45µM
CN(c1ccccc1)c1ccc(/C=C(\CCC(=O)O)c2nc3ccccc3s2)cc1[N+](=O)[O-]	JMJD2A Tudor inh 45µM, G9a block inconclusive, BAZ2B inh 11µM, HP1b binding inh inconclusive, Six1-Eya2 inh inconclusive
CCCCCOC(=O)Nc1nc(=O)n(C2O[C@H](C)[C@@H](O)[C@@H]2O)cc1F (stereo not given in full)	none (no result: JMJD2A Tudor inh, CtBP-E1A blk, BAZ2B inh, HP1b binding inh, Six1-Eya2 inh)
OC(c1ccccc1)(c1ccccc1)c1cnc2ccccn12	none (no result: G9a block, CtBP-E1A blk, BAZ2B inh, HP1b binding inh, Six1-Eya2 inh)
CCOCc1[nH]c(=S)[nH]c(=O)c1Cc1ccc(OC(C)C)cc1	G9a block 50.1µM (no result: CtBP-E1A blk)
CC(C)c1ccc(O)c(NC(=O)c2cncc(Br)c2)c1	G9a block 39.8µM
CCOC(=O)[C@]12CCC=C1N(Cc1ccc(Cl)cc1Cl)C(=O)[C@H](CC(=O)NCc1ccc(OC)c(OC)c1)C2	none (no result: JMJD2A Tudor inh, G9a block, BAZ2B inh, HP1b binding inh)
O=C1NC(=O)C2(COC(c3cccnc3)OC2)S1 (stereo not given)	G9a block inconclusive
COc1cccc(C(=O)NCCCNC(=O)c2cccnc2)c1	none
Cc1onc(-c2ccccc2Cl)c1C(=O)O/N=C(\N)c1ccccc1	none
Oc1cccc(Nc2c3ccccc3nc3ccccc23)c1	JMJD2A Tudor inh inconclusive, G9a block 40µM, BAZ2B inh inconclusive (no result: CtBP-E1A blk)
COC(=O)c1sccc1NC(=O)Nc1ccc(C)cc1C	none
Cn1c2c(c(=O)n(C)c1=O)C(c1ccccc1C(F)(F)F)CC(=O)N2 (stereo not given)	none (no result: CtBP-E1A blk, Six1-Eya2 inh)

Screens from PubChem.
